Data reported in PubChem BioAssay (EPA / NIEHS).
“And” between values parts separate entries of the source, which are not always exact repeats. Equal values may be shown once. Results filed as inconclusive are left out. The source holds several records for some structures; these can differ, active in one and inactive in another. The source made the active and inactive calls. Rule for the calls, unless noted: active = hit-call score of the fitted dose curve at least 0.9, where 1 is the maximum; inactive = score below 0.9.

How the values were obtained:
[1] = read-out: Monocyte Chemoattractant Protein-1 (MCP1), CCL2 (gene 6347); experiment: BSK_LPS_MCP1: BioMAP Diversity Plus: LPS Assay for Monocyte Chemoattractant Protein-1 (MCP1) Biomarker Activity (AID 2283081); details: primary human HUVEC with PBMC; actives raise or lower the signal;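 for AC50: secreted MCP-1 protein quantified by ELISA in culture supernatant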
How it was run: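 ELISA read-out of MCP-1 after 24 h chemical dosing of a human umbilical vein endothelial cell/peripheral blood mononuclear cell co-culture stimulated with LPS. Gain or loss of signal fitted relative to DMSO controls.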

[2] = BSK_LPS_PGE2: BioMAP Diversity Plus: LPS Assay for Prostaglandin E2 (PGE2) Biomarker Activity (AID 2283082); details: primary human HUVEC with PBMC; actives raise or lower the signal;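 for AC50: secreted prostaglandin E2 measured by ELISA in LPS-stimulated co-culture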
How it was run: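 Endpoint derived from bidirectional curve fitting versus DMSO of ELISA-measured PGE2 in LPS-stimulated human primary vascular co-culture (HUVEC with PBMC) harvested at 24 h.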

[3] = read-out: Macrophage colony-stimulating factor (MCSF), CSF1 (gene 1435); experiment: BSK_LPS_MCSF: BioMAP Diversity Plus: LPS Assay for Macrophage colony-stimulating factor (MCSF) Biomarker Activity (AID 2283083); details: primary human HUVEC with PBMC; actives raise or lower the signal
How it was run: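 HUVEC + PBMC co-culture (human primary), 24 h post-dose; M-CSF by ELISA; gain/loss of signal fitted bidirectionally vs DMSO baseline.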

[4] = read-out: Tissue Factor, F3 (gene 2152); experiment: BSK_LPS_TissueFactor: BioMAP Diversity Plus: LPS Assay for Tissue Factor Biomarker Activity (AID 2283084); details: primary human HUVEC with PBMC; actives raise or lower the signal
How it was run: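 HUVEC/PBMC co-culture, LPS-activated; CD142 ELISA read 24 h post-dose; bidirectional curve fit vs DMSO negative control.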

[5] = read-out: Tumor necrosis factor (Homo sapiens) (UniProt P01375); experiment: BSK_LPS_TNFa: BioMAP Diversity Plus: LPS Assay for Tumour Necrosis Factor alpha (TNFa) Biomarker Activity (AID 2283085); details: primary human HUVEC with PBMC; actives raise or lower the signal
How it was run: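 Primary human vascular co-culture of HUVEC and PBMC; TNFa ELISA 24 h after treatment, analysed as increase or decrease relative to DMSO control.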

[6] = read-out: Vascular cell adhesion molecule 1 (VCAM1), VCAM1 (gene 7412); experiment: BSK_LPS_VCAM1: BioMAP Diversity Plus: LPS Assay for Vascular cell adhesion molecule 1 (VCAM1) Biomarker Activity (AID 2283086); details: primary human HUVEC with PBMC; actives raise or lower the signal
How it was run: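 Primary human vascular co-culture (umbilical vein endothelium plus PBMC) stimulated with LPS received chemical; 24 h later VCAM-1 was read by ELISA. Overt cytotoxicity was assessed by sulforhodamine B staining of parallel cultures at the same time point.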

CD38, CD38 (gene 952) = experiment: BSK_SAg_CD38: BioMAP Diversity Plus: SAg Assay for CD38 Biomarker Activity (AID 2283087); details: primary human HUVEC with PBMC; actives raise or lower the signal
How it was run: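 Fluorescence ELISA of cell-surface CD38 served as the read-out, with either increase or decrease fitted against DMSO controls. Cells were a human umbilical vein endothelium plus PBMC co-culture under SEB/TSST-1 stimulation, measured 24 h after dosing.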

CD40, CD40 (gene 958) = experiment: BSK_SAg_CD40: BioMAP Diversity Plus: SAg Assay for CD40 Biomarker Activity (AID 2283088); details: primary human HUVEC with PBMC; actives raise or lower the signal
How it was run: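 HUVEC/PBMC co-culture, 24 h post-dose; CD40 by ELISA, fluorescence intensity; bidirectional fit vs DMSO negative control.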

CD69, CD69 (gene 969) = experiment: BSK_SAg_CD69: BioMAP Diversity Plus: SAg Assay for CD69 Biomarker Activity (AID 2283089); details: primary human HUVEC with PBMC; actives raise or lower the signal;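 for AC50: cell surface CD69 protein quantified by ELISA with fluorescence detection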
How it was run: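 Values derive from bidirectional fitting relative to DMSO vehicle. Cells: umbilical vein endothelium plus peripheral blood mononuclear cells, treated 24 h before fluorescent ELISA for CD69.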

[7] = read-out: Monocyte Chemoattractant Protein-1 (MCP1), CCL2 (gene 6347); experiment: BSK_SAg_MCP1: BioMAP Diversity Plus: SAg Assay for Monocyte Chemoattractant Protein-1 (MCP1) Biomarker Activity (AID 2283090); details: primary human HUVEC with PBMC; actives raise or lower the signal
How it was run: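 MCP-1 levels in the endothelial–PBMC SAg co-culture were quantified by ELISA at 24 h post-dosing; both increases and decreases versus DMSO scored. Cytotoxicity monitored by SRB total protein in parallel cultures.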

[8] = read-out: E-selectin (Homo sapiens) (UniProt P16581); experiment: BSK_SAg_Eselectin: BioMAP Diversity Plus: SAg Assay for Eselectin Biomarker Activity (AID 2283091); details: primary human HUVEC with PBMC; actives raise or lower the signal
How it was run: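 E-selectin ELISA readout at 24 h post-dosing in human umbilical vein endothelial cell/PBMC co-culture; gain or loss of signal fitted relative to DMSO baseline.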

[9] = read-out: Monokine induced gamma interferon (MIG), CXCL9 (gene 4283); experiment: BSK_SAg_MIG: BioMAP Diversity Plus: SAg Assay for Monokine induced gamma interferon (MIG) Biomarker Activity (AID 2283092); details: primary human HUVEC with PBMC; actives raise or lower the signal
How it was run: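 Values reflect bidirectional fitting of ELISA-measured MIG against DMSO vehicle, taken 24 h after dosing of a co-culture of human umbilical vein endothelial cells and peripheral blood mononuclear cells.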

[10] = BSK_SAg_Proliferation: Cell Proliferation Assessment in the BioMAP Diversity Plus: SAg Assay (AID 2283095); details: primary human HUVEC with PBMC;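 note: relative cell number as total protein by SRB absorbance in sub-confluent culture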
How it was run: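 Readout is SRB-stained protein (560 nm) in a primary human HUVEC and PBMC co-culture; sub-confluent cultures are read at 96 h. Activity is fitted bidirectionally using DMSO as baseline.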

[11] = BSK_SAg_SRB: Viability Assessment in the BioMAP Diversity Plus: SAg Assay (AID 2283096); details: primary human HUVEC with PBMC;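 note: cells read one day after compound addition; hits may be either gain or loss of signal compared with DMSO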
How it was run: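 Human umbilical vein endothelial cells co-cultured with PBMC, read 24 h after compound dosing. Total protein measured by sulforhodamine B staining (0.1% SRB after 10% TCA fixation, absorbance 560 nm); bidirectional fit versus DMSO baseline.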

[12] = read-out: Interleukin-8 (IL8), CXCL8 (gene 3576); experiment: BSK_SAg_IL8: BioMAP Diversity Plus: SAg Assay for Interleukin-8 (IL8) Biomarker Activity (AID 2283094); details: primary human HUVEC with PBMC; actives raise or lower the signal
How it was run: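 In this co-culture of human umbilical vein endothelium with peripheral blood mononuclear cells, IL-8 is assayed by ELISA at 24 h. DMSO serves as baseline for bidirectional curve fitting.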

[13] = target: human CYP2C9, CYP2C9 (gene 1559) (UniProt P11712); experiment: NVS_ADME_hCYP2C9: NovaScreen (NVS) CYP450-related Enzyme Activity (ADME) Assay for human CYP2C9 (AID 2283108; active = hit-call score of the fitted dose curve at least 0.9, where 1 is the maximum)
How it was run: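 Recombinant human CYP2C9 expressed in SF9 cells, fluorogenic substrate, fluorescence read 0.75 h after dosing. Chemicals first run in duplicate at 10 uM, with actives followed in concentration series; loss of signal versus acetonitrile baseline.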

[14] = BSK_SAg_PBMCCytotoxicity: PBMC Cytotoxicity Assessment in the BioMAP Diversity Plus: SAg Assay (AID 2283093); details: primary human HUVEC with PBMC;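 note: PBMC viability measured as Alamar Blue reduction fluorescence at 546/580 nm; fitted both ways against DMSO so a hit may be loss or gain of signal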
How it was run: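 HUVEC/PBMC co-culture; PBMC exposed to chemical 1 h before SEB and TSST-1 activation (20 ng/mL each), incubated 90 h, then Alamar Blue 6 h, fluorescence 546/580 nm. Bidirectional fit versus DMSO baseline.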

Measured: AC50

Sequence of E-selectin (Homo sapiens) (P16581 whole entry, looked up): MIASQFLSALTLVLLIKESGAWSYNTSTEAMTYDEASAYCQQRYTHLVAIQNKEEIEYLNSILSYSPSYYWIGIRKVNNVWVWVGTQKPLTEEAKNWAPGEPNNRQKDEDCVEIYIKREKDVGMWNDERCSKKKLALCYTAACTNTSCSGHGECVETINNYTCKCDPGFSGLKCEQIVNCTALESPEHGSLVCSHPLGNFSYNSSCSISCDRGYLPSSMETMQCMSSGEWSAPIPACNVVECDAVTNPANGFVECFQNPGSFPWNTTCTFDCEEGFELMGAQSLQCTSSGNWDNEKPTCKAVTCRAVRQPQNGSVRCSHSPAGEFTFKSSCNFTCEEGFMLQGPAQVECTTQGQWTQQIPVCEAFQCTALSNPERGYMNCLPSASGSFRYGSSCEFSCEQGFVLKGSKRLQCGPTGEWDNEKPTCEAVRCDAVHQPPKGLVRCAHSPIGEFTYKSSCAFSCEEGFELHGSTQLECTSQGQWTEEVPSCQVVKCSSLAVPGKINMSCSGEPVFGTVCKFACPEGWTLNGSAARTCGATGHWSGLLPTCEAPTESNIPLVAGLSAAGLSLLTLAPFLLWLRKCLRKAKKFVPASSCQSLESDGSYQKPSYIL
Sequence of Tumor necrosis factor (Homo sapiens) (P01375 whole entry, looked up): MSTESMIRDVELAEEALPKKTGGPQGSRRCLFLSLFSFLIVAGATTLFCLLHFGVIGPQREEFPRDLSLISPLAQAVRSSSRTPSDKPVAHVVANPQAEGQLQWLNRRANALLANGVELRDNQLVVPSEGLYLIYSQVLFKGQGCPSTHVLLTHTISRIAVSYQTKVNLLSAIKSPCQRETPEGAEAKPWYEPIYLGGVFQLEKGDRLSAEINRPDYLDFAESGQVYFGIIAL
Sequence of human CYP2C9, CYP2C9 (gene 1559) (P11712 whole entry, looked up): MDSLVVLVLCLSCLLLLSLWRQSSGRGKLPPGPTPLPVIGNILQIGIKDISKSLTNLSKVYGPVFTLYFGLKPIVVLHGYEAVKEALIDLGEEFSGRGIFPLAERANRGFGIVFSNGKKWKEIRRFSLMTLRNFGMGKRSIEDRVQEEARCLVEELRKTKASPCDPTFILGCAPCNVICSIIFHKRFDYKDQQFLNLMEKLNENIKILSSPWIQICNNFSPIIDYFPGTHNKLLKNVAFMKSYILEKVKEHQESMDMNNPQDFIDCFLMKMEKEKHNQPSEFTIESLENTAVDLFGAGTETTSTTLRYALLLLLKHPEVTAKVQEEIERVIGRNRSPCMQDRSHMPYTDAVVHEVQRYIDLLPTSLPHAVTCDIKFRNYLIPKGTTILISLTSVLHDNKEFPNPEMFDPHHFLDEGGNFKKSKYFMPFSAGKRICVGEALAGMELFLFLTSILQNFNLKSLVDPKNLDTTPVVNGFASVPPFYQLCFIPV

FC(F)(F)C(F)(F)C(F)(F)C(F)(F)C(F)(F)C(F)(F)CCS
not listed: [12] | [13] | [14]
inactive: all other assays above

COC(=O)CCC(F)(F)C(F)(F)C(F)(F)C(F)(F)F
not listed: [12] | [13] | [14]
inactive: all other assays above

CCCCOCCOCCOC(=O)CCCCC(=O)OCCOCCOCCCC
active: [5] 5.67 µM | [13] 3.07 µM
not listed: [14]
inactive: all other assays above

OCCCC(F)(F)C(F)(F)C(F)(F)C(F)(F)C(F)(F)C(F)(F)C(F)(F)F
active: [1] 44.7 µM and 44.2 µM | [3] 46 µM and 47.8 µM | [4] 49.9 µM and 45.5 µM | [5] 48 µM and 25.8 µM | [6] 51.4 µM and 43.6 µM | CD38, CD38 (gene 952) 47.1 µM and 49.3 µM | CD40, CD40 (gene 958) 48 µM and 50.1 µM | CD69, CD69 (gene 969) 42.4 µM and 41.7 µM | [7] 43.2 µM and 46.3 µM | [8] 44.2 µM and 38.8 µM | [9] 54 µM and 50.8 µM | [12] 23.3 µM and 50.1 µM | [10] 16.8 µM and 16.3 µM | [11] 51.4 µM and 44.9 µM
inactive: [2]

FC1CC(F)(F)C(F)(F)C1(F)F (centres undefined)
not listed: [13]
inactive: all other assays above

O=S(=O)(OCCOC(F)(F)F)C(F)(F)F
not listed: [13] | [14]
inactive: all other assays above

CCCCCCCOC(=O)c1ccccc1C(=O)OCCCCCCC
not listed: [13] | [14]
inactive: all other assays above

OCCCC(F)(F)C(F)(F)C(F)(F)F
not listed: [13]
inactive: all other assays above

OCC(F)(F)C(F)(F)C(F)(F)C(F)(F)C(F)(F)C(F)(F)F
active: CD38, CD38 (gene 952) 9.86 µM and 5.95 µM
not listed: [12] | [13]
inactive: all other assays above

FC(F)(F)C(F)(F)CNCC(F)(F)C(F)(F)F
active: [3] 6.78 µM
inactive: [1] | [2] | [3] | [4] | [5] | [6] | CD38, CD38 (gene 952) | CD40, CD40 (gene 958) | CD69, CD69 (gene 969) | [7] | [8] | [9] | [14] | [12] | [10] | [11]

O=C(O)C(F)(F)C(F)(F)C(F)(F)C(F)(F)C(F)(F)C(F)(F)C(F)(F)C(F)(F)C(F)(F)C(F)F
active: [1] 41.1 µM and 44.3 µM | [2] 42.6 µM and 48.8 µM | [6] 52.5 µM and 46.9 µM | CD38, CD38 (gene 952) 48.3 µM and 46.3 µM | CD40, CD40 (gene 958) 41.9 µM and 44.6 µM | CD69, CD69 (gene 969) 37.6 µM and 47.3 µM | [7] 44.9 µM and 46 µM | [8] 54.2 µM | [10] 47.8 µM and 54.6 µM | [11] 47.3 µM and 45.8 µM
inactive: [3] | [4] | [5] | [8] | [9] | [14]

O=C(CC(=O)C(F)(F)C(F)(F)F)C(F)(F)F
not listed: [12] | [13]
inactive: all other assays above

FC(F)(F)C(F)(F)C(F)(F)C(F)(F)C(F)(F)C(F)(F)C(F)(F)Br
not listed: [12] | [13]
inactive: all other assays above
